From PubChem BioAssay (Tox21)
Records with an inconclusive call do not appear. Active and inactive are the calls of the source. Unless noted, the call rests on the fitted dose curve; in most records, active means well fitted curve in the direction sought with a large enough effect in the repeat runs; inconclusive means weak or mixed curves; inactive means no such curve, though single readings can be large; an effect the other way counts as inactive or inconclusive.

How the values were obtained:
[1] = A CellTox Green Cytotoxicity Assay to monitor cytotoxicity in HEK293 cells - 32 hour (AID 1224881); further: nearly all actives have a fitted effect of over 40% in size
In short: (§1)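 Dead-cell fluorescence measured kinetically: asymmetric cyanine dye, HEK293, 600 cells/well, 5 h settle, 23 nL cpd/DMSO, 37 C, reads 0–40 h every 8 h.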

[2] = A CellTox Green Cytotoxicity Assay to monitor cytotoxicity in HepG2 cells - 32 hour (AID 1224883); further: nearly all actives have a fitted effect of over 50% in size
In short: (§2)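 First, HepG2 cells (600/well) mixed with reagent were plated; second, after 5 h at 37 C they received compounds via pintool; third, fluorescence was measured at 0 h through 40 h at 8 h intervals.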

[3] = A CellTox Green Cytotoxicity Assay to monitor cytotoxicity in HEK293 cells - 8 hour (AID 1224884); further: nearly all actives have a fitted effect of over 35% in size
In short: as §1

[4] = qHTS RealTime-Glo MT Cell Viability Assay in HepG2 cells - 16 hour (AID 1224885); further: nearly all actives have a fitted effect of over 50% in size
In short: (§3)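 Luminescence read-out: viable HepG2 cells reduce a prosubstrate to a NanoLuc substrate, giving a signal proportional to live cell number. Reads taken at 0, 8, 16, 24, 32 and 40 h of compound exposure at 37 C.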

[5] = qHTS RealTime-Glo MT Cell Viability Assay in HEK293 cells - 24 hour (AID 1224886); further: top concentration of the series differs between compounds; nearly all actives have a fitted effect of over 50% in size
In short: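 Nonlytic real-time viability readout: viable cells convert prosubstrate to NanoLuc substrate, giving luminescence proportional to live cell number. HEK293, 600 cells/well, compound added after 5 h, continuous culture at 37 C.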

[6] = qHTS RealTime-Glo MT Cell Viability Assay in HEK293 cells - 8 hour (AID 1224887); further: top concentration of the series differs between compounds; nearly all actives have a fitted effect of over 50% in size
In short: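 600 HEK293 cells per well, dispensed already mixed with RealTime-Glo MT reagents. Compound dosing came 5 h later. The same wells were read for luminescence at 0, 8, 16, 24, 32 and 40 h of exposure at 37 C.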

[7] = A CellTox Green Cytotoxicity Assay to monitor cytotoxicity in HEK293 cells - 16 hour (AID 1224888); further: nearly all actives have a fitted effect of over 35% in size
In short: as §1

[8] = qHTS RealTime-Glo MT Cell Viability Assay in HepG2 cells - 0 hour (AID 1224889); further: nearly all actives have a fitted effect of over 50% in size
In short: as §3

[9] = qHTS assay to identify small molecule antagonists of the estrogen receptor alpha (ER-alpha) signaling pathway using the BG1 cell line in the presence of 0.1 nM 17-beta-estradiol - cell viability counter screen (AID 1259241); further: nearly all actives have a fitted effect of over 40% in size
In short: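 Live-cell protease activity (CellTiter-Fluor fluorescence, 30 min) was read in the same wells after VM7Luc4E2 cells had been exposed to compounds with 0.1 nM 17beta-estradiol for 22 hr at 37C.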

[10] = qHTS assay to identify small molecule antagonists of the androgen receptor (AR) signaling pathway using the MDA cell line in the presence of 0.5 nM R1881 - cell viability counter screen (AID 1259242); further: nearly all actives have a fitted effect of over 45% in size
In short: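 qHTS format. MDA-kb2 (MMTV-luc, AR/GR responsive) + cpd + 0.5 nM R1881 final, 16 hr 37C/0% CO2 → CellTiter-Fluor 30 min → fluorescence intensity.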

[11] = target: Estrogen receptor (Homo sapiens) (UniProt P03372); assay: qHTS assay to identify small molecule antagonists of the estrogen receptor alpha (ER-alpha) signaling pathway using the BG1 cell line in the presence of 0.1 nM 17-beta-estradiol (AID 1259244); further: nearly all actives have a fitted effect of over 50% in size
In short: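 Reporter is a stably transfected luciferase under four estrogen responsive elements in VM7Luc4E2 cells expressing native full-length ER-alpha; inhibition of 0.1 nM (final) 17beta-estradiol-driven signal over 22 h is read by luminescence.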

[12] = qHTS assay to identify small molecule phospholipidosis (PLD) inducers (AID 1259344; active means well fitted curve in the direction sought with a large enough effect; an effect the other way counts as inactive or inconclusive)
In short: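 Accumulated phospholipid, stained red by LipidTOX during 24 h compound treatment of HepG2 cells at 37 C, is quantified from images as pit number and intensity, normalised per cell using Hoechst-stained nuclei.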

[13] = qHTS assay to identify small molecule HDAC inhibitors (AID 1259364);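 further: wild-type HCT-116 cells with endogenous class I/II HDAC activity; top concentration of the series differs between compounds; nearly all actives have a fitted effect of over 45% in size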
In short: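 Quantitative high-throughput format: overnight-seeded HCT-116 cells got compounds for 2 hr at 37C; HDAC-Glo I/II reagent added, 30 min RT, luminescence measured.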

[14] = qHTS assay to identify small molecule agonists of the sonic hedgehog signaling (Shh) pathway - cell viability counter screen (AID 1259366); further: nearly all actives have a fitted effect of over 50% in size
In short: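 CellTiter-Fluor fluorescence read-out, 1 hr at 37C, added after 23hr compound exposure. Cells: 3T3 Gli1-Luc, an NIH/3T3 clone with stably integrated Gli1-Luc reporter, plated 4hr before compound.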

[15] = qHTS assay to identify small molecule antagonists of the sonic hedgehog signaling (Shh) pathway - cell viability counter screen (AID 1259367); further: nearly all actives have a fitted effect of over 55% in size
In short: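 CellTiter-Fluor signal in conditioned medium-stimulated 3T3 Gli1-Luc cells, 23 hr compound exposure, 37C.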

[16] = qHTS assay to identify small molecule agonists of the sonic hedgehog signaling (Shh) pathway (AID 1259368; calls by dose curve;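 further: NIH/3T3-derived 3T3Gli1-Luc cells carrying a stable Gli1-driven firefly luciferase reporter; series mostly up to about 92 µM; nearly all actives have a fitted effect of over 15% in size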)
In short: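 Quantitative high-throughput format using a Gli1-driven firefly luciferase reporter line derived from NIH/3T3 cells. After a 24 hr compound treatment at 37 C and 5% CO2, luminescence reported Gli1 response element activity.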

[17] = A CellTox Green Cytotoxicity Assay to monitor cytotoxicity in HepG2 cells - 8 hour (AID 1224890); further: nearly all actives have a fitted effect of over 45% in size
In short: as §2

[18] = target: Androgen receptor (Homo sapiens) (UniProt P10275); assay: qHTS assay to identify small molecule antagonists of the androgen receptor (AR) signaling pathway using the MDA cell line in the presence of 0.5 nM R1881 (AID 1259243); further: nearly all actives have a fitted effect of over 50% in size
In short: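 Antagonist mode quantitative HTS in MDA-kb2 MMTV-luciferase cells, agonist R1881 at 0.5 nM final, 16 hr exposure at 37C and 0% CO2, luminescent detection.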

[19] = qHTS assay to identify small molecule HDAC inhibitors - cell viability counter screen (AID 1259365)
In short: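 HCT-116 (wild type), 1,500 cells/well, overnight 37C/5% CO2; compound in DMSO 2hr; CellTiter-Glo 30min RT; luminescence read.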

[20] = A CellTox Green Cytotoxicity Assay to monitor cytotoxicity in HepG2 cells - 0 hour (AID 1224882); further: nearly all actives have a fitted effect of over 35% in size
In short: as §2

Measured: Potency

Sequence of Androgen receptor (Homo sapiens) (P10275 whole entry, looked up): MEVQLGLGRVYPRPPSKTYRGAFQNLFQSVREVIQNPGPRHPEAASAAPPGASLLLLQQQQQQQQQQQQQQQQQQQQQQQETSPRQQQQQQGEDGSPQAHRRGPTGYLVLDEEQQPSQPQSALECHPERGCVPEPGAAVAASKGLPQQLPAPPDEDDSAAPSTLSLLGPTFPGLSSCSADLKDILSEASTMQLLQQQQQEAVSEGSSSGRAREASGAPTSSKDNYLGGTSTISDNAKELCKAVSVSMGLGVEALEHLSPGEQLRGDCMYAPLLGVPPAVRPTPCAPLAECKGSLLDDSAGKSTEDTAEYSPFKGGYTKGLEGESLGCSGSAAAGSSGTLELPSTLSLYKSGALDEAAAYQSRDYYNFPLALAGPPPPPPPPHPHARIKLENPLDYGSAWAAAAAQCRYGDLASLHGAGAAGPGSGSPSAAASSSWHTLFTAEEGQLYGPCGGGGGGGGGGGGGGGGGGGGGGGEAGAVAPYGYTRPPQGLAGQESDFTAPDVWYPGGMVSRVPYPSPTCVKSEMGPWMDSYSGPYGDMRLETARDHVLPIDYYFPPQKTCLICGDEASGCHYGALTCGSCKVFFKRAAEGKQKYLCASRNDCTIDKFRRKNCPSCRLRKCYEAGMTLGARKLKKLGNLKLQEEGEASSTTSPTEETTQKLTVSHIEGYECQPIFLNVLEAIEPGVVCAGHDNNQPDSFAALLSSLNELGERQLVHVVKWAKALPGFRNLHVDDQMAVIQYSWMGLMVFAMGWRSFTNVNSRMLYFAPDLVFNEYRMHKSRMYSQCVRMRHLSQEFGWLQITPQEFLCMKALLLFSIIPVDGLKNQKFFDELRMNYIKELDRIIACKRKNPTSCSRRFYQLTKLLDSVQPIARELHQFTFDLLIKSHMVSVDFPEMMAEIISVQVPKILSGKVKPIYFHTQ
Sequence of Estrogen receptor (Homo sapiens) (P03372 whole entry, looked up): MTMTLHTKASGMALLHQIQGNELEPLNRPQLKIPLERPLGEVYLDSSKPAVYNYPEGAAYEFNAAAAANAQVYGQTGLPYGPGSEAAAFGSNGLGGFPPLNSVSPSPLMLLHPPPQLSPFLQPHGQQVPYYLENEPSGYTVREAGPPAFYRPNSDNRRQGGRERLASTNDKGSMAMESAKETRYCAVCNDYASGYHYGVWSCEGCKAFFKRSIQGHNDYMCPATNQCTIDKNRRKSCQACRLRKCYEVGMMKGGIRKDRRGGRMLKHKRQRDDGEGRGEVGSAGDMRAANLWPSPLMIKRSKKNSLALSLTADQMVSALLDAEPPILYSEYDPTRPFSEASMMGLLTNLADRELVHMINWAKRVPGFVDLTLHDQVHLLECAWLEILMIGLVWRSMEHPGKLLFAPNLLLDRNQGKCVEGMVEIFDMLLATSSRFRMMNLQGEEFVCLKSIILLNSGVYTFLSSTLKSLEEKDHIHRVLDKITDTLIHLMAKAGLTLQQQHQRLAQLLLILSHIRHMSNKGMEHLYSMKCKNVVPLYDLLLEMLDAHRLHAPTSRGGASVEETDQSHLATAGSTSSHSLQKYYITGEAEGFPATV

CCOc1cc(NC(C)=O)ccc1C(=O)OC
not listed: [17] | [18] | [19] | [20]
inactive: all other assays above

O=C(/N=N/C(=O)OCc1ccccc1)OCc1ccccc1
not listed: [9] | [12] | [18] | [19] | [20]
inactive: all other assays above

CC(=O)NCc1c(I)c(NC(C)=O)c(I)c(C(=O)O)c1I
not listed: [2] | [7] | [11] | [17] | [20]
inactive: all other assays above

COc1ccc(Br)c(C)c1
not listed: [9] | [10] | [11] | [12] | [18] | [20]
inactive: all other assays above

Brc1ccc(-c2ccccc2)cc1
not listed: [11] | [12] | [17] | [18] | [20]
inactive: all other assays above

CC(=O)Nc1cccc(C)c1
not listed: [5] | [6] | [9] | [11] | [12] | [18] | [19] | [20]
inactive: all other assays above

C=CC(OCC)OCC
not listed: [9] | [10] | [11] | [12] | [18] | [20]
inactive: all other assays above

O=P(O)(O)OP(=O)(O)O
not listed: [11] | [18] | [20]
inactive: all other assays above

CC(C(=O)O)c1ccc2c(c1)CC(=O)c1ccccc1S2 (stereo unspecified)
not listed: [8] | [17] | [20]
inactive: all other assays above

C[C@H](CCC(=O)O)[C@H]1CC[C@H]2[C@@H]3C(=O)C[C@@H]4CC(=O)CC[C@]4(C)[C@H]3CC(=O)[C@]12C
not listed: [6] | [10] | [11] | [18] | [20]
inactive: all other assays above

CCCCCCOc1ccccc1C(N)=O
not listed: [5] | [6] | [11] | [13] | [18] | [20]
inactive: all other assays above

Cc1cc2cc3c(C)cc(=O)oc3c(C)c2o1
not listed: [1] | [18]
inactive: all other assays above

CN1C(C)(C)CCCC1(C)C
not listed: [6] | [10] | [18] | [19] | [20]
inactive: all other assays above

CC(=O)c1sc(C)nc1C
not listed: [8] | [11] | [12] | [18] | [20]
inactive: all other assays above

C=COCCOCCOCCOC=C
not listed: [11] | [12] | [17] | [20]
inactive: all other assays above

CC(=C(CCOC(=O)C(C)C)SSC(CCOC(=O)C(C)C)=C(C)N(C=O)Cc1cnc(C)nc1N)N(C=O)Cc1cnc(C)nc1N
not listed: [2] | [9] | [10] | [17] | [18] | [19] | [20]
inactive: all other assays above
